Holding throughout (assay): DAPPL (digital affinity profiling via proximity ligation, sequencing); 10 mM Tris-HCl pH 7.5, 50 mM NaCl, 1 mM DTT, 4% glycerol, room temperature, 30 min; GST-TFs on glutathione beads, 16-mer random dsDNA library, 0.1% formaldehyde crosslink after washing; high values mean tight binding
What all share (settings): protein: recombinant; tags: N-terminal GST; dsDNA, one strand shown

One experiment deals with T1, FLI1 (Homo sapiens, UniProt Q01543 1-452).
T1 sequence: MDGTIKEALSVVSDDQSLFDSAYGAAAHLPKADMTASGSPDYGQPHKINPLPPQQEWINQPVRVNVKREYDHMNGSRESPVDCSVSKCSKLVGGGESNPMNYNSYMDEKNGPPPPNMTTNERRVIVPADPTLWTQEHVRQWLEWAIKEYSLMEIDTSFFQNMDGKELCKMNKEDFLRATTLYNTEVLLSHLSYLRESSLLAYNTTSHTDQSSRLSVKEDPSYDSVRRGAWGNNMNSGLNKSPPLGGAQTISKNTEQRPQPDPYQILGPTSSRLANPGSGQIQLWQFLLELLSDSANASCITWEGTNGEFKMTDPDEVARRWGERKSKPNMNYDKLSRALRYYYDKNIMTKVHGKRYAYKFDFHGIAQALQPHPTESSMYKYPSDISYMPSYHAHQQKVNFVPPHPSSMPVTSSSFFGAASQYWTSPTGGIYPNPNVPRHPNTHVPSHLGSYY
Put shortly:
(§1)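 Human transcription factors carrying a GST fusion were produced in yeast, bound to glutathione beads, tagged with DNA barcodes and pooled together with a tag-only sample. Each pool was held with 200 nmole of a random double-stranded 16-mer DNA library in Tris/NaCl/DTT/glycerol buffer for 30 min at room temperature, then washed, crosslinked in 0.1% formaldehyde, proximity-ligated with BsaI/T4 ligase (1 h, 37 °C), PCR-amplified and sequenced on an Illumina NextSeq500. Binding signal is the read frequency of each hexamer for a given factor divided by its frequency in the tag-only sample.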

For a further experiment, the target named is T2, ELK1 (Homo sapiens, UniProt P19419 1-428).
T2 sequence: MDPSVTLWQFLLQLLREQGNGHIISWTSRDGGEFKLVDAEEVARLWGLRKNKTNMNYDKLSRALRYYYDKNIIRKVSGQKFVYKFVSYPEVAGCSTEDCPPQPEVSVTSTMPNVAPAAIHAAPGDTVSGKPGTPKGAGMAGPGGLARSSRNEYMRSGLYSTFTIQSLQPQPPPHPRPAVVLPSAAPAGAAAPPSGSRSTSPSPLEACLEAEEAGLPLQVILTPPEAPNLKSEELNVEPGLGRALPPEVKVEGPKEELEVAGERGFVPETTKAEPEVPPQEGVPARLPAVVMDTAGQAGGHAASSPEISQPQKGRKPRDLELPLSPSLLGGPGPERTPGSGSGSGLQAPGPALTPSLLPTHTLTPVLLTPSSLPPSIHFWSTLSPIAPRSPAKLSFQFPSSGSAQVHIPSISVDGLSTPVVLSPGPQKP
Put shortly:
as §1

The next experiment concerns the target T3, GABPA (Homo sapiens, UniProt Q06546 1-454).
T3 sequence: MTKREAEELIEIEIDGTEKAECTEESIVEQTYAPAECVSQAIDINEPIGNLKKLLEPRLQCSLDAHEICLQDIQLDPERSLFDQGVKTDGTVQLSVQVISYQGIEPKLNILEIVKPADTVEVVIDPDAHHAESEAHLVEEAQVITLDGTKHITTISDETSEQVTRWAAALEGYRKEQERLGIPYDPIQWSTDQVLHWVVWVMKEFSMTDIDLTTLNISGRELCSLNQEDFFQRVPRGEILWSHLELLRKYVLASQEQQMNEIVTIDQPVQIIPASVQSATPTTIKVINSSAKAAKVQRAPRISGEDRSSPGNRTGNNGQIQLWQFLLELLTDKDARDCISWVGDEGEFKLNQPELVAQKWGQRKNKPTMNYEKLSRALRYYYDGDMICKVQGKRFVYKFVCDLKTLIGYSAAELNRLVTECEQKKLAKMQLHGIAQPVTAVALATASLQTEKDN
Put shortly: as §1

The target in another experiment is T4, ERG (Homo sapiens, UniProt P11308 1-479).
T4 sequence: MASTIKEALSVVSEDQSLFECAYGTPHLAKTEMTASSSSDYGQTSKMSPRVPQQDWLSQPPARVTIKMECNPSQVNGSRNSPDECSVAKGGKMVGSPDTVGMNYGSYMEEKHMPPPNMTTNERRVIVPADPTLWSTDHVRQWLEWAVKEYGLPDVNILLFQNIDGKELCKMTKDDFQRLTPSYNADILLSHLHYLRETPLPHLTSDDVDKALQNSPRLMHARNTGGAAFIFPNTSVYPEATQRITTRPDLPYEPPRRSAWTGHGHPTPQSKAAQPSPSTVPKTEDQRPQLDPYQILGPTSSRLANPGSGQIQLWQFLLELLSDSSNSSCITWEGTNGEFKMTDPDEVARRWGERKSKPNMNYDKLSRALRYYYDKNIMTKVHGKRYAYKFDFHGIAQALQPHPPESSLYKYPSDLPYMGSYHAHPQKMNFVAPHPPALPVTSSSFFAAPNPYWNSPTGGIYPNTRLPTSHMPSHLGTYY
Put shortly:
as §1

The next experiment addresses ELF1 (Homo sapiens, UniProt P32519 1-619). Put shortly:
as §1

A further experiment has as its target T5, EHF (Homo sapiens, UniProt Q9NZC4 1-300).
T5 sequence: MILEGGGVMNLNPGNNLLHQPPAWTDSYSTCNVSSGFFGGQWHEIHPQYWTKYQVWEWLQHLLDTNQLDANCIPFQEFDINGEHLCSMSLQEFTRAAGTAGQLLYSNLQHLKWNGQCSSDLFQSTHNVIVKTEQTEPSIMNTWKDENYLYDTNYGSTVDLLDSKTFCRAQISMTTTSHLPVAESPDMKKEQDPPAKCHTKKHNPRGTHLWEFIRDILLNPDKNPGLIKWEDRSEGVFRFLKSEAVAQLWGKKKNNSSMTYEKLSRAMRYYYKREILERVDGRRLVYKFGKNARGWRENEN
Put shortly:
as §1

The target of another experiment is SPI1 (Homo sapiens, UniProt P17947 1-270). Put shortly: as §1
Another experiment has as its target SPIB (Homo sapiens, UniProt Q01892 1-262). Put shortly: as §1
The target in another experiment is T6, ELK3 (Homo sapiens, UniProt P41970 1-407).
T6 sequence: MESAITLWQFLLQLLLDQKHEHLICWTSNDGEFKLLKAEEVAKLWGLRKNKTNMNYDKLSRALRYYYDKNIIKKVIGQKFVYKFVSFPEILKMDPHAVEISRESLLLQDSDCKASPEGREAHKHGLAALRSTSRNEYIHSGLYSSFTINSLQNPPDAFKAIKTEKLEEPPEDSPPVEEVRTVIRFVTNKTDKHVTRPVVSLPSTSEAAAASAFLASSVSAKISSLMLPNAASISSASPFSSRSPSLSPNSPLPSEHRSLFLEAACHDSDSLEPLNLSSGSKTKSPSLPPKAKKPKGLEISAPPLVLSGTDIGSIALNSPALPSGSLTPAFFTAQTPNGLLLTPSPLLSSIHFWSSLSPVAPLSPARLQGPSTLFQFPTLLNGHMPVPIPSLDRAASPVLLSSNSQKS
Put shortly:
as §1

Chain of SPIB (Q01892 whole entry): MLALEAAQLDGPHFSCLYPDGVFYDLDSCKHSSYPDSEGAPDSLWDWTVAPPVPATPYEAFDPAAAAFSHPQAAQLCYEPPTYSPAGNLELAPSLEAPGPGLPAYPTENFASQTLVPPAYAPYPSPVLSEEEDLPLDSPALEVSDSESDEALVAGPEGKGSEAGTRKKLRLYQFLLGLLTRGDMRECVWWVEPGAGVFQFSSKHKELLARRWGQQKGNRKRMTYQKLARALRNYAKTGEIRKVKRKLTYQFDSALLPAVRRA
Chain of ELF1 (P32519 whole entry): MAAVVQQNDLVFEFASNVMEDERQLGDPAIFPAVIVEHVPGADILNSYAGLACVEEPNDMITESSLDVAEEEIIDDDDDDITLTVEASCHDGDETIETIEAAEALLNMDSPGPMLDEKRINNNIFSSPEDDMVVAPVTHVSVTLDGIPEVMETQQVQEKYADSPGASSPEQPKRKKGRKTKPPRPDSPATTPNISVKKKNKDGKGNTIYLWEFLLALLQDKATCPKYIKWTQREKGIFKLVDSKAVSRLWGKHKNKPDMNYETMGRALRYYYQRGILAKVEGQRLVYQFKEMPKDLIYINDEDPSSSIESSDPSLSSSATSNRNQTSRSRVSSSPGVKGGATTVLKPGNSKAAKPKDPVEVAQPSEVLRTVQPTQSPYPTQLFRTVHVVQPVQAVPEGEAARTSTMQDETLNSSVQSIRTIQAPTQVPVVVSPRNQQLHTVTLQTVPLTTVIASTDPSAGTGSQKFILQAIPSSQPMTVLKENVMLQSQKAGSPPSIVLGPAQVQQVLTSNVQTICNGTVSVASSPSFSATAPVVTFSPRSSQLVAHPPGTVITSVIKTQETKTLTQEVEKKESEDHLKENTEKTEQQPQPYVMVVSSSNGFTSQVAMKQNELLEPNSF

For the sequence TTCAAG, the binding signal with FLI1 was 1.22 fold enrichment (6-mer frequency, TF over GST control); in the experiment with ELK1, 1.22 fold enrichment (6-mer frequency, TF over GST control); with GABPA, 1.25 fold enrichment (6-mer frequency, TF over GST control); with ERG it was 1.24 fold enrichment (6-mer frequency, TF over GST control); in the experiment with ELF1 it was 1.28 fold enrichment (6-mer frequency, TF over GST control); in the experiment with EHF it was 1.3 fold enrichment (6-mer frequency, TF over GST control). Also, the binding signal with SPI1 was 1.2 fold enrichment (6-mer frequency, TF over GST control); in the experiment with SPIB, 1.29 fold enrichment (6-mer frequency, TF over GST control); with ELK3, 1.22 fold enrichment (6-mer frequency, TF over GST control).
With GTTTCG, the binding signal in the experiment with FLI1 is 1.28 fold enrichment (6-mer frequency, TF over GST control); in the experiment with ELK1 it was 1.22 fold enrichment (6-mer frequency, TF over GST control); with GABPA, 1.22 fold enrichment (6-mer frequency, TF over GST control); with ERG, 1.25 fold enrichment (6-mer frequency, TF over GST control); in the experiment with ELF1 it was 1.27 fold enrichment (6-mer frequency, TF over GST control); in the experiment with EHF it was 1.33 fold enrichment (6-mer frequency, TF over GST control). The binding signal is 1.25 fold enrichment (6-mer frequency, TF over GST control) with SPI1; 1.23 fold enrichment (6-mer frequency, TF over GST control) with SPIB; 1.15 fold enrichment (6-mer frequency, TF over GST control) with ELK3.
As for TTCAAC, the binding signal with FLI1 is 1.3 fold enrichment (6-mer frequency, TF over GST control); in the experiment with ELK1, 1.31 fold enrichment (6-mer frequency, TF over GST control); with GABPA it was 1.24 fold enrichment (6-mer frequency, TF over GST control); in the experiment with ERG, 1.26 fold enrichment (6-mer frequency, TF over GST control); with ELF1, 1.33 fold enrichment (6-mer frequency, TF over GST control); with EHF, 1.32 fold enrichment (6-mer frequency, TF over GST control). Moreover, the binding signal with SPI1 was 1.28 fold enrichment (6-mer frequency, TF over GST control); in the experiment with SPIB, 1.38 fold enrichment (6-mer frequency, TF over GST control); in the experiment with ELK3, 1.29 fold enrichment (6-mer frequency, TF over GST control).
With GATATA, the binding signal is 1.12 fold enrichment (6-mer frequency, TF over GST control) with FLI1; 1.06 fold enrichment (6-mer frequency, TF over GST control) with ELK1; 1.15 fold enrichment (6-mer frequency, TF over GST control) in the experiment with GABPA; 1.13 fold enrichment (6-mer frequency, TF over GST control) in the experiment with ERG; 1.09 fold enrichment (6-mer frequency, TF over GST control) in the experiment with ELF1; 1.18 fold enrichment (6-mer frequency, TF over GST control) with EHF. For the same sequence, the binding signal is 1.09 fold enrichment (6-mer frequency, TF over GST control) in the experiment with SPI1; 1.06 fold enrichment (6-mer frequency, TF over GST control) with SPIB; 1.17 fold enrichment (6-mer frequency, TF over GST control) with ELK3.
On to GCCTAC, for which the binding signal in the experiment with FLI1 was 1.18 fold enrichment (6-mer frequency, TF over GST control); with ELK1, 1.17 fold enrichment (6-mer frequency, TF over GST control); with GABPA, 1.28 fold enrichment (6-mer frequency, TF over GST control); with ERG it was 1.25 fold enrichment (6-mer frequency, TF over GST control); with ELF1, 1.21 fold enrichment (6-mer frequency, TF over GST control); with EHF, 1.25 fold enrichment (6-mer frequency, TF over GST control). In addition, the binding signal was 1.18 fold enrichment (6-mer frequency, TF over GST control) with SPI1; 1.21 fold enrichment (6-mer frequency, TF over GST control) with SPIB; 1.1 fold enrichment (6-mer frequency, TF over GST control) with ELK3.
For the sequence TATGAT, the binding signal with FLI1 is 1.21 fold enrichment (6-mer frequency, TF over GST control); with ELK1, 1.18 fold enrichment (6-mer frequency, TF over GST control); in the experiment with GABPA it was 1.22 fold enrichment (6-mer frequency, TF over GST control); with ERG, 1.2 fold enrichment (6-mer frequency, TF over GST control); in the experiment with ELF1 it was 1.24 fold enrichment (6-mer frequency, TF over GST control); with EHF it was 1.27 fold enrichment (6-mer frequency, TF over GST control). Besides, the binding signal is 1.18 fold enrichment (6-mer frequency, TF over GST control) in the experiment with SPI1; 1.23 fold enrichment (6-mer frequency, TF over GST control) in the experiment with SPIB; 1.23 fold enrichment (6-mer frequency, TF over GST control) with ELK3.
With TAGTTA, the binding signal was 1.19 fold enrichment (6-mer frequency, TF over GST control) in the experiment with FLI1; 1.2 fold enrichment (6-mer frequency, TF over GST control) with ELK1; 1.2 fold enrichment (6-mer frequency, TF over GST control) with GABPA; 1.12 fold enrichment (6-mer frequency, TF over GST control) in the experiment with ERG; 1.11 fold enrichment (6-mer frequency, TF over GST control) with ELF1; 1.12 fold enrichment (6-mer frequency, TF over GST control) with EHF. Besides, the binding signal with SPI1 is 1.09 fold enrichment (6-mer frequency, TF over GST control); in the experiment with SPIB, 1.19 fold enrichment (6-mer frequency, TF over GST control); in the experiment with ELK3, 1.12 fold enrichment (6-mer frequency, TF over GST control).
ATTGGT: the binding signal with FLI1 is 1.31 fold enrichment (6-mer frequency, TF over GST control); in the experiment with ELK1, 1.34 fold enrichment (6-mer frequency, TF over GST control); with GABPA, 1.14 fold enrichment (6-mer frequency, TF over GST control); in the experiment with ERG, 1.19 fold enrichment (6-mer frequency, TF over GST control); with ELF1 it was 1.22 fold enrichment (6-mer frequency, TF over GST control); in the experiment with EHF, 1.28 fold enrichment (6-mer frequency, TF over GST control). Moreover, the binding signal in the experiment with SPI1 was 1.25 fold enrichment (6-mer frequency, TF over GST control); with SPIB, 1.33 fold enrichment (6-mer frequency, TF over GST control); in the experiment with ELK3, 1.33 fold enrichment (6-mer frequency, TF over GST control).

Source of the values: paper PMC7862700, “An all-to-all approach to the identification of sequence-specific readers for epigenetic DNA modifications on cytosine”.
